Among the data in PubChem BioAssay (NCI) are growth values, retold here.

Test systems include HCT-15 colon; HT29 colon; SNB-75 CNS; SNB-19 CNS; U251 CNS; PC-3 prostate; SK-MEL-5 melanoma; UACC-62 melanoma; LOX IMVI melanoma; SK-MEL-28 melanoma; SK-MEL-2 melanoma; EKVX NSCLC; SN12C renal; UO-31 renal; TK-10 renal; ACHN renal; CAKI-1 renal; A498 renal; CCRF-CEM leukemia; MOLT-4 leukemia.
Common to all, as to test: NCI-60 one-dose screen, 48 h (100 = growth as untreated, 0 = no growth, -100 = all killed)
Holding throughout (settings): 10 µM unless noted

Molecules are shown by their SMILES. The panel holds about 83,000 compounds, 20% with a hit somewhere; the sample as a whole holds those more often.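 96-well plates, one dose, 48 hours. Percent growth reported; active if below 10.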 A number with no mark means an inactive call. The source made the active and inactive calls.

For `CCN(C(=O)N1CCN(c2cc3c(cc2F)c(=O)c(C(=O)O)cn3C2CC2)CC1)c1nc(-c2ccccc2)cs1`, the growth with HCT-15 colon is 9.62% (active); in the test on HT29 colon, 10.9%; with SNB-75 CNS it was 31.3%; with SNB-19 CNS it was 22.5%; with U251 CNS it was 20.7%; in the test on PC-3 prostate, 11.5%. Further, the growth was 11.7% in the test on SK-MEL-5 melanoma; 13.1% in the test with UACC-62 melanoma; -11.1% (active) in the test on LOX IMVI melanoma; 41.8% in the test with SK-MEL-28 melanoma; 45.9% with SK-MEL-2 melanoma; 31% in the test on EKVX NSCLC. The growth in the test on SN12C renal is 5.8% (active); with UO-31 renal, 1.81% (active); in the test with TK-10 renal it was 40.9%; in the test on ACHN renal it was 8.64% (active); with CAKI-1 renal it was 29.4%; in the test on A498 renal it was 5.67% (active). Also, the growth in the test with CCRF-CEM leukemia is 18.1%; in the test on MOLT-4 leukemia it was 14.7%.

`C#CCn1cnc2cnc(Nc3cccc(NC(=O)CCl)c3)nc21`: the growth in the test on HCT-15 colon is 6.26% [6.25 µM] (active); in the test with HT29 colon it was 0.208% [6.25 µM] (active); in the test on SNB-75 CNS it was -28.7% [6.25 µM] (active); in the test with SNB-19 CNS, 11.5% [6.25 µM]; in the test with U251 CNS, -49.2% [6.25 µM] (active); with PC-3 prostate, 18.9% [6.25 µM]. For the same molecule, the growth in the test on SK-MEL-5 melanoma is -59.4% [6.25 µM] (active); with UACC-62 melanoma, -23.1% [6.25 µM] (active); with LOX IMVI melanoma, -48.6% [6.25 µM] (active); with SK-MEL-28 melanoma it was 14.5% [6.25 µM]; in the test on SK-MEL-2 melanoma, -14.1% [6.25 µM] (active); with EKVX NSCLC it was 69.1% [6.25 µM]. Further, the growth is 6.82% [6.25 µM] (active) in the test with SN12C renal; -71.1% [6.25 µM] (active) in the test with UO-31 renal; -5.69% [6.25 µM] (active) in the test on TK-10 renal; -39.9% [6.25 µM] (active) with ACHN renal; -34.2% [6.25 µM] (active) in the test on CAKI-1 renal; -42.2% [6.25 µM] (active) in the test with A498 renal. The figures for the growth in the test with CCRF-CEM leukemia and in the test with MOLT-4 leukemia were 1.51% [6.25 µM] (active) and 0.772% [6.25 µM] (active), respectively.

Turning to `COc1ccc(NC(=O)Nc2ccccc2CNc2nc(Nc3ccc(OCCN4CCCC4)cc3)ncc2Cl)cc1`, the growth was 5.09% (active) in the test with HCT-15 colon; 3.08% (active) with HT29 colon; -47.8% (active) in the test on SNB-75 CNS; 33.9% in the test with SNB-19 CNS; -15.2% (active) in the test with U251 CNS; 23.3% with PC-3 prostate. For the same molecule, the growth is -40.6% (active) in the test with SK-MEL-5 melanoma; -53.4% (active) in the test with UACC-62 melanoma; -99% (active) with LOX IMVI melanoma; -77.7% (active) in the test on SK-MEL-28 melanoma; -20.2% (active) in the test with SK-MEL-2 melanoma; 55.4% with EKVX NSCLC. In addition, the growth with SN12C renal was -44.2% (active); with UO-31 renal, -86% (active); in the test with TK-10 renal, 1.49% (active); with ACHN renal, -94.7% (active); in the test with CAKI-1 renal, -79.1% (active); in the test on A498 renal it was 51.9%. Further, the growth was 1.9% (active) in the test with CCRF-CEM leukemia and 1.79% (active) with MOLT-4 leukemia.

Consider `CCOc1nc(-c2ccccc2)cc2c(O)c(C(=O)N/N=C/c3ccc(N(C)C)cc3)[nH]c(=O)c12`, for which the growth in the test with HCT-15 colon is 117%; in the test on HT29 colon it was 145%; in the test on SNB-75 CNS it was 124%; in the test on SNB-19 CNS, 133%; with U251 CNS, 94.7%; with PC-3 prostate, 88.9%. Further, the growth was 105% in the test with SK-MEL-5 melanoma; 98.2% in the test on UACC-62 melanoma; 97.8% in the test with LOX IMVI melanoma; 98.5% with SK-MEL-28 melanoma; 78.8% in the test on SK-MEL-2 melanoma; 97.5% in the test on EKVX NSCLC. The growth in the test with SN12C renal was 103%; with UO-31 renal, 88.2%; in the test on TK-10 renal it was 126%; in the test with ACHN renal, 102%; with CAKI-1 renal, 108%; in the test on A498 renal, 97.3%. Also, the values for the growth with CCRF-CEM leukemia and in the test with MOLT-4 leukemia were 98.1% and 95.1%, respectively.

Take `COc1ccc(-c2cc3cnc4ccccc4c3oc2=O)cc1`: the growth is 92.3% with HCT-15 colon; 96.8% in the test on HT29 colon; 104% in the test on SNB-75 CNS; 99% in the test with SNB-19 CNS; 94% in the test with U251 CNS; 92.5% in the test on PC-3 prostate. The growth in the test on SK-MEL-5 melanoma is 104%; with UACC-62 melanoma, 96.5%; with LOX IMVI melanoma, 97.6%; with SK-MEL-28 melanoma, 100%; in the test on SK-MEL-2 melanoma, 120%; in the test with EKVX NSCLC, 101%. For the same molecule, the growth with SN12C renal is 100%; in the test on UO-31 renal, 88.7%; in the test on TK-10 renal, 99.2%; in the test on ACHN renal, 106%; in the test with CAKI-1 renal it was 89.7%; in the test with A498 renal it was 93.1%. Also, the values for the growth with CCRF-CEM leukemia and in the test with MOLT-4 leukemia were 89% and 104%, respectively.

In the case of `Cc1ccc(Cc2cnc(NC(=O)c3cc(C)oc3C)s2)cc1`, the growth is 39.1% in the test with HCT-15 colon; 51.3% with HT29 colon; 76.6% in the test on SNB-75 CNS; 84.2% in the test with SNB-19 CNS; 66.9% in the test with U251 CNS; 72.8% in the test on PC-3 prostate. In addition, the growth with SK-MEL-5 melanoma is 93.6%; in the test on UACC-62 melanoma it was 47.6%; in the test with LOX IMVI melanoma it was 68.9%; in the test with SK-MEL-28 melanoma it was 81.3%; with SK-MEL-2 melanoma, 85.6%; with EKVX NSCLC, 57.4%. Besides, the growth in the test on SN12C renal is 86.9%; with UO-31 renal, 61.2%; in the test on TK-10 renal, 63.6%; in the test with ACHN renal, 70.4%; with CAKI-1 renal, 38.4%; in the test on A498 renal it was 84.4%. Also, the values for the growth with CCRF-CEM leukemia and in the test with MOLT-4 leukemia were 70.8% and 60.2%, respectively.

For `Nc1n[nH]c2cccc(C#Cc3cccc(C(=O)Nc4ccc(CN5CCOCC5)c(C(F)(F)F)c4)c3)c12`, the growth in the test with HCT-15 colon was 22.5%; with HT29 colon, 17.4%; with SNB-75 CNS, 52.9%; with SNB-19 CNS, 75.2%; in the test with U251 CNS it was 40.3%; in the test with PC-3 prostate it was 29.5%. The growth in the test on SK-MEL-5 melanoma was 17.5%; in the test with UACC-62 melanoma it was 5.89% (active); with LOX IMVI melanoma it was 6.76% (active); in the test with SK-MEL-28 melanoma it was 14.5%; with SK-MEL-2 melanoma, 23.3%; with EKVX NSCLC, 63.4%. Besides, the growth in the test on SN12C renal is 54.8%; in the test on UO-31 renal, 22.3%; in the test on TK-10 renal it was 76.2%; with ACHN renal it was 24.8%; in the test with CAKI-1 renal, 73.4%; in the test with A498 renal, 67.5%. Also, the growth is 20.7% in the test on CCRF-CEM leukemia and 16.9% with MOLT-4 leukemia.
